Data on 40 molecules can be found in PubChem BioAssay AID652040 (Broad Institute, 2013).

Results with a measured potency or affinity are listed apart. A number with no mark means an inactive call. Calls of active or inactive are those of the source.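 How the source made its calls: active means falling luciferase signal whose fitted half-maximal concentration is at most twice the top tested dose; inconclusive means flat inhibition between 30 and 70% or a poor curve fit; inactive means the rest.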

The nature of this experiment: off-target signal loss in HeLa-CEM21 co-culture – HeLa F-luc CTL cells, cherry-picked, counter-screen for HIV-1 Env fusion inhibitor project, dose response (AID 652040).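 Further: 0% = median of neutral control wells and -100% = doxycycline 40 µg/mL wells; more negative values mean stronger loss of luciferase signal.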 As to conditions: HeLa-F-luc CTL cells with CEM21, firefly luciferase counterscreen; series mostly up to 35 µM. On the technique in general: A counterscreen serves to expose hits that act by an unwanted route or on another target.
For the molecule `COc1ccc(CCNC(=O)C2CCCN(Cc3nc(-c4cccc(Cl)c4)oc3C)C2)cc1OC` (stereo not given), the outcome was inactive. Same read-out and setting: under `O=C(Nc1ccc(S(=O)(=O)N2CCN(Cc3ccccc3)CC2)cc1)c1cnccn1` stands “inactive”; under `CCC(=O)N(C)C(c1ccccc1Cl)c1nnnn1-c1c(C)cccc1C` (stereo not given), “inactive”. Same read-out and setting: under `COCCCn1c(-c2ccc(S(=O)(=O)N3CCOCC3)cc2)csc1=Nc1ccccc1` stands “inactive”; under `C=CC[n+]1c(-c2ccc(OC)c(OC)c2)csc1NNC(=O)Nc1ccccc1`, “inactive”; under `O=C(Nc1ccc(N2CCN(C(=O)c3ccc(Cl)cc3)CC2)cc1)c1ccc2c(c1)OCCO2`, “inactive”. The same measure, in the same setting: the entry for `Cc1cc(Cl)c(S(=O)(=O)N2CCCC2)cc1OCC(=O)NC1CCCCC1` is “inactive”; for `CCc1nnc(NC(=O)[C@@H](NC(=O)c2cccc(S(=O)(=O)N(CC)CC)c2)C(C)C)s1` it is “inactive”; for `N#Cc1ccc(CN2CCN(C(=O)CNC(=O)Cc3cccc4ccccc34)CC2)cc1` it is “inactive”.

On to `CC1Cc2cc(-c3csc(NC(=O)Cc4cccs4)n3)ccc2N1S(C)(=O)=O` (stereo not given), for which the result was inactive. Still for that read-out and setting: under `O=C(Nc1ccncc1)c1ccc(Cl)c(S(=O)(=O)N2CCc3ccccc32)c1` stands “inactive”.

Take `CCN(c1nc(N)c(C(=O)N=C(N)N)nc1Cl)C(C)C`: the outcome was inactive.

On to `COC(=O)[C@@]1(Cc2ccc(F)cc2)[C@H]2c3cc(C(=O)N(C)C)n(CCO)c3C[C@H]2CN1C(=O)c1ccccc1`, for which the outcome was inactive.

Take `CCCCOc1ccc(S(=O)(=O)Nc2cccnc2)cc1`: the molecule was classed as inactive. On to `Cc1ccc(C(=O)NCc2ccccn2)cc1S(=O)(=O)N1CCCCC1`, for which the call was inactive.

With `CCOc1ccc(NC2c3ccccc3C(=O)N2Cc2ccco2)cc1` (stereo not given), the outcome was inactive. On the same count and under the same terms, the entry for `CCOc1ccccc1C(=O)NCC(=O)NNC(=O)CN(C)S(=O)(=O)c1ccc(Cl)cc1` is “inactive”; for `CC(C)OCCCn1c(=S)[nH]c2ccc(N3CCOCC3)cc2c1=O` it is “inactive”; for `Cc1ccc(NC(=O)c2ccc(OCC3CCCO3)cc2)cc1Cl` (stereo not given) it is “inactive”. With `CSc1ccc(CN(C)C(=O)c2cccc(S(=O)(=O)N3CCN(Cc4ccccc4)CC3)c2)cc1`, the molecule was called inactive.

For the molecule `O=C(N/N=C/c1ccc(-n2ccnc2)cc1)c1cccs1`, the call was inactive.

For the molecule `CC1CCCCN1S(=O)(=O)c1ccc(C(=O)Nc2nnc(-c3cccs3)o2)cc1` (stereo not given), the call was inactive. The same measure, in the same setting: the entry for `C=C(C)CN(CC)c1nc(N)c2c(N)nc3c(c2c1C#N)CC(=O)N3C12CC3CC(CC(C3)C1)C2` is “inactive”; for `Cn1c(=O)c2c(nc(NCCc3ccccc3)n2Cc2ccccc2)n(C)c1=O` it is “inactive”. Still for that read-out and setting: the entry for `COc1ccc(S(=O)(=O)N2CCCCC2)cc1NC(=O)CN(Cc1ccco1)Cc1ccco1` is “inactive”; for `CCNc1ncnc2c1cnn2C1CCCO1` (stereo not given) it is “inactive”; for `Cc1cc(Nc2cccc(C(F)(F)F)c2)cc(=O)n1-c1cccc(C(F)(F)F)c1` it is “inactive”. As to `Cc1cc2ncn(S(=O)(=O)N3CCCCC3)c2cc1C`, the outcome was inactive. With `COc1ccc(C(=O)NCCc2ccc(Cl)cc2)cc1S(=O)(=O)N1CCCCC1C` (stereo not given), the outcome was inactive. Same read-out and setting: the entry for `O=C(COc1ccc(-n2cnnn2)cc1)Nc1ccc(F)c(F)c1` is “inactive”; for `COc1ccc(/C=C/c2nc(S(=O)(=O)c3ccccc3)c(NCCCN(C)C)o2)cc1OC` it is “inactive”. On the same count and under the same terms, the entry for `COc1ccc2c(c1)[nH]c1c(N3CCN(Cc4ccc5c(c4)OCO5)CC3)ncnc12` is “inactive”; for `Cc1ccc(S(=O)(=O)N(C)c2ccc(C(=O)N3CCN(Cc4ccc5c(c4)OCO5)CC3)cc2)cc1` it is “inactive”. The same measure, in the same setting: under `O=C(c1cc(COc2cccc(C(F)(F)F)c2)on1)N1CCC(c2ccncc2)CC1` stands “inactive”; under `Cc1cc(Cl)c(S(=O)(=O)N2CCSCC2)cc1OCC(=O)NC1CCCCC1`, “inactive”. With `CC1CCC(C(C)C)C(OC(=O)Cn2c(-c3ccc(Cl)cc3)[n+](C)c3ccccc32)C1` (stereo not given), the activity change, negative = inhibition was 55.5% [at 8 µM]. For `CC(c1nc2ccccc2c(=O)[nH]1)N(C)CCOc1ccc(Cl)cc1` (stereo not given), the call was inactive. The same measure, in the same setting: under `COc1ccc(CCNC(=O)COC(=O)c2cccn2C)cc1` stands “inactive”; under `CC(=O)c1c(C)[nH]c(C(=O)OCC(=O)Nc2c(C)cccc2C)c1C`, “inactive”. Turning to `Cc1ccc(NS(=O)(=O)c2cc(C(=O)N(C)C3CCN(C)CC3)ccc2Cl)cc1Cl`, the molecule was called inactive.
